Among the data in PubChem BioAssay AID493191 (Broad Institute, 2011) are outcome values, retold here.

Screen size: about 1,300 compounds; about 330 (25%) were called active. No rule for the calls is given here. Only a sample is shown. Results with a measured potency or affinity are listed apart.

A short description of the assay: growth inhibition of MALME3 cells – cell-based, CellTiter-Glo, cherry-picked, orthogonal assay for MITF inhibitor project, dose response (AID 493191). The settings on record: MALME3 melanoma viability, CellTiter-Glo luminescence, 24 h; series mostly up to 35 µM. (Cellular ATP, detected with luciferase, serves as a proxy for viable cell number.)
Regarding `CC1CC(C)CN(C(=O)/C=C/c2ccc([N+](=O)[O-])s2)C1` (stereo not drawn), the molecule was called inactive.

In the case of `Cc1ccc(NC(=O)/C=C/c2ccc([N+](=O)[O-])s2)c(C)c1`, the call was inactive.

In the case of `O=C(/C=C/c1ccc([N+](=O)[O-])s1)N1CCCC1`, the result was inactive.

For `O=C(/C=C/c1ccccc1)Nc1cccc(C(=O)O)c1`, the molecule was classed as inactive.

In the case of `CC(C)N=c1c([N+](=O)[O-])nn(C)n1O`, the call was inactive.

In the case of `OCC1OC(n2cnc3c(NCc4ccco4)ncnc32)C(O)C1O` (stereo not drawn), the result was inactive.

On to `CC(Oc1ccc(F)cc1)C(=O)Nc1nc(-c2ccccn2)cs1` (stereo not drawn), for which the result was inactive.

As for `CCC(=O)NCCc1nc2cc(NC(=O)c3cccc([N+](=O)[O-])c3)ccc2n1C`, the molecule was classed as inactive.

Turning to `O=C(Nc1ccc(F)c(Cl)c1)c1ccc2c(c1)OCO2`, the result was inactive.

Turning to `O=C(Cn1cnc2ccccc2c1=O)Nc1ccc2c(c1)OCCO2`, the call was inactive.

In the case of `O=C(N/N=C\c1cc(Cl)ccc1O)c1ccc(S(=O)(=O)N2CCCCC2)cc1`, the result was inactive.

In the case of `COc1ccc(NS(=O)(=O)c2cc(NC(=O)CNC(=O)c3cccc(OC)c3)ccc2C)cc1`, the molecule was classed as inactive.

In the case of `Cc1cc(C)n(-c2ccc(C(=O)Nc3ccc(C)c(S(=O)(=O)N4CCOCC4)c3)cc2)n1`, the result was inactive.

With `CCN1CCc2c(sc(NC(=O)c3ccc(S(=O)(=O)N4CCCCCC4)cc3)c2C(=O)NC)C1`, the molecule was classed as inactive.

Turning to `O=C(Nc1ccccc1F)C(=O)Nc1cccc2ccccc12`, the call was inactive.

As to `Cc1ccc2oc(C(Cl)(Cl)Cl)cc(=O)c2c1`, the result was inactive.

In the case of `O=C(CSc1nnnn1-c1ccc(O)cc1)Nc1cccc(S(=O)(=O)N2CCCC2)c1`, the result was inactive.

In the case of `O=C(CCl)Nc1cccc(S(=O)(=O)NC2=NCCCCC2)c1`, the call was inactive.

Turning to `COc1ccc(C(=O)Nc2nc3ccc(OC)cc3s2)cc1`, the outcome was inactive.

As for `CC1CCN(c2nc3ccc(C(=O)O)cc3s2)CC1`, the molecule was called inactive.

Take `COc1cccc(N2CCN(C(=O)c3ccc(CS(=O)c4ccccc4Cl)o3)CC2)c1` (stereo not drawn): the molecule was classed as inactive.

In the case of `O=C(c1ccc(F)cc1)N1CCC(c2ccccc2)C1` (stereo not drawn), the molecule was called inactive.

Consider `CC(C)c1nnc(NC(=O)CCC2CCCCC2)s1`, for which the result was inactive.

For `COc1ccc2oc(=O)c(C(=O)Nc3ccccc3C)cc2c1`, the molecule was called inactive.

Turning to `c1ccc(OCc2nn3c(-c4ccccn4)nnc3s2)cc1`, the result was inactive.

`COc1ccc(-c2c[n+](CC(=O)OC3CC(C)CCC3C(C)C)c3n2CCC3)cc1` (stereo not drawn): the result was inactive.

For `Cc1ccc(-c2c[n+](Cc3ccc(Cl)cc3)c3n2CCC3)cc1`, the outcome was inactive.

As to `COc1ccc(N/N=C/c2c(C(=O)O)ccc3ccccc23)cc1`, the molecule was called inactive.

Consider `Cc1ccc(COc2ccc(C)nc2[N+](=O)[O-])cc1`, for which the molecule was called inactive.

Take `CCc1cc(C=NC2CCCCC2)c(O)s1`: the call was inactive.

As to `O=[N+]([O-])c1cc(Cl)cc(/C=N\Nc2ccccn2)c1O`, the molecule was called inactive.

As to `COc1cc2c(c(OC)c1OC)-c1ccc(N(C)CC(OC)OC)c(=O)cc1[C@@H](NC(C)=O)CC2`, the call was inactive.

Turning to `Cc1cc(N2CCOCC2)ccc1/C=C\[N+](=O)[O-]`, the molecule was classed as inactive.

`O=C(Nc1ccc(Cl)cc1)C1C2CCCCC21` (stereo not drawn): the molecule was called inactive.

For `COc1ccc(C(=O)NC(=O)Nc2cc(C)ccn2)cc1`, the outcome was inactive.

Take `N/C(=N\OC(=O)c1ccccc1)c1ccccn1`: the molecule was called inactive.

As for `COCc1cc(C)nc2sc(C(=O)Nc3cccc(OC)c3)c(N)c12`, the molecule was called inactive.

Turning to `Cc1cccc2sc(N(CCCN(C)C)C(=O)c3nc4ccccc4s3)nc12`, the call was inactive.

With `CCC(=O)OCCNc1cc(Sc2nc3ccccc3[nH]2)c2nonc2c1[N+](=O)[O-]`, the molecule was classed as inactive.

Regarding `O=[N+]([O-])c1c(NCCCO)cc(Sc2ccc(Cl)cc2)c2nonc12`, the result was inactive.

`CC(=O)OCCCNc1cc(Sc2ccc(Cl)cc2)c2nonc2c1[N+](=O)[O-]`: the outcome was inactive.

As to `O=C(Nc1ccccc1F)c1ccc2c(c1)OCO2`, the outcome was inactive.

Consider `COc1cccc(-c2nnc3n2N=C(C(C)(C)C)CS3)c1`, for which the call was inactive.

For the molecule `Cc1ccc(C2=NN(C(=O)CCl)C(c3cccs3)C2)o1` (stereo not drawn), the call was inactive.

As to `C=C1C(=O)C=C[C@]2(C)C[C@@H]3OC(=O)[C@](C)(O)[C@H]3C[C@@H]12`, the molecule was called inactive.

On to `CNc1oc(/C=C/c2cccc(OC)c2)nc1C#N`, for which the molecule was called inactive.

On to `CCCN1C(=O)c2ccc(C(=O)Nc3cc(C)ccc3O)cc2C1=O`, for which the result was inactive.

With `NNC(=O)c1cc2ccccc2cc1O`, the molecule was called inactive.

`Cn1c(=O)c([N+](=O)[O-])c(-n2ccnc2)c2ccccc21`: the call was inactive.

Consider `CCn1c(=O)c(C(=O)NCc2ccccc2Cl)c(O)c2ccccc21`, for which the molecule was called inactive.

Regarding `COc1cc([N+](=O)[O-])cc(/C=N/NC(=O)c2ccc(NC(=O)c3ccc(C)cc3)cc2)c1O`, the molecule was classed as inactive.

Regarding `CCOc1cc(NC(=O)CCl)c(OCC)cc1NC(=O)CCl`, the call was inactive.

Take `O=C(O)c1cccc(NC(=S)N/N=C/c2ccccn2)c1`: the outcome was inactive.

Turning to `O=C(NC1CCCCC1)C(c1cccnc1)N(C(=O)CCl)c1ccc(F)cc1` (stereo not drawn), the molecule was called inactive.

In the case of `COc1cc2c(cc1OC)C(C)N(S(=O)(=O)c1cnc(Cl)c(Cl)c1)CC2` (stereo not drawn), the molecule was called inactive.

For `COc1cc(CN2CCC(C(N)=O)CC2)ccc1OCc1ccccc1`, the result was inactive.

Take `Cc1cc(C)c(C#N)c(SCc2nnc(-c3ccccc3)o2)n1`: the molecule was called inactive.

For the molecule `O=C(NC1CCCCC1)c1cc2cc(Br)ccc2o1`, the result was inactive.

In the case of `COc1cc2c(c(OC)c1OC)-c1ccc(OC)c(=O)cc1C(NC(C)=O)CC2` (stereo not drawn), the molecule was classed as inactive.

Consider `O=C(C[n+]1cc(-c2ccc(F)cc2)n2c1CCC2)c1cccs1`, for which the result was inactive.

Take `Cc1nc(SCC(=O)Nc2ccc(CN3CCCC3)cc2)c2c(C)c(C)sc2n1`: the molecule was classed as inactive.

Consider `O=C(CCl)Nc1ccc(Sc2ccc(NC(=O)CCl)cc2)cc1`, for which the molecule was called inactive.

Regarding `O=C(CCl)Nc1ccc(-c2ccccc2)cc1`, the result was inactive.

Consider `Cc1cccc(OCC(=O)Nc2cccc(O)c2)c1`, for which the molecule was called inactive.

Turning to `Cc1ccc2cc(NC(=O)Cc3ccccc3)ccc2n1`, the call was inactive.

For the molecule `COc1cccc(NC(=O)c2cc3ccccc3cc2OC)c1`, the molecule was called inactive.

Take `COc1ccc(-c2cc(-c3ccc(OC)c(OC)c3)n[nH]2)c(O)c1`: the outcome was inactive.

`CCCOC(=O)c1ccc(NC(=O)C2CCCO2)cc1` (stereo not drawn): the result was inactive.

With `CC1=NC(=O)C(N=Nc2cccc(C(=O)O)c2)N1c1ccccc1` (stereo not drawn), the molecule was classed as inactive.

Take `Cc1ccc(-c2c[n+](Cc3ccc(Cl)c(Cl)c3)c3n2CCC3)cc1`: the molecule was called inactive.

With `Cc1oc(=O)c(NC(=O)c2ccccc2)cc1C(=O)c1ccccc1`, the molecule was called inactive.

Consider `Cc1cc(C)c2c(N)c(C(=O)N/N=C/c3ccccc3)sc2n1`, for which the result was inactive.

With `Cc1cc(C)c2nc3nc(C)cc(C)c3c(N)c2c1`, the molecule was called inactive.
